Bioassay records (PubChem)
TMEM16A inh – inhibitors of mouse TMEM16A calcium-activated chloride channel | hit rate 1.2% among 310,000 | Q8BHY3 | normalized B-score (activity score, 25-100; higher = stronger inhibition) at 10 µM | HEK293 TMEM16A/YFP iodide influx fluorescence, ionomycin;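 active = ratio plate-corrected score three or more library SD toward inhibition, starting fluorescence score within five deviations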;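 also: score derived from kinetic fluorescence span divided by baseline fluorescence per well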
Target sequence (Q8BHY3 whole entry, looked up): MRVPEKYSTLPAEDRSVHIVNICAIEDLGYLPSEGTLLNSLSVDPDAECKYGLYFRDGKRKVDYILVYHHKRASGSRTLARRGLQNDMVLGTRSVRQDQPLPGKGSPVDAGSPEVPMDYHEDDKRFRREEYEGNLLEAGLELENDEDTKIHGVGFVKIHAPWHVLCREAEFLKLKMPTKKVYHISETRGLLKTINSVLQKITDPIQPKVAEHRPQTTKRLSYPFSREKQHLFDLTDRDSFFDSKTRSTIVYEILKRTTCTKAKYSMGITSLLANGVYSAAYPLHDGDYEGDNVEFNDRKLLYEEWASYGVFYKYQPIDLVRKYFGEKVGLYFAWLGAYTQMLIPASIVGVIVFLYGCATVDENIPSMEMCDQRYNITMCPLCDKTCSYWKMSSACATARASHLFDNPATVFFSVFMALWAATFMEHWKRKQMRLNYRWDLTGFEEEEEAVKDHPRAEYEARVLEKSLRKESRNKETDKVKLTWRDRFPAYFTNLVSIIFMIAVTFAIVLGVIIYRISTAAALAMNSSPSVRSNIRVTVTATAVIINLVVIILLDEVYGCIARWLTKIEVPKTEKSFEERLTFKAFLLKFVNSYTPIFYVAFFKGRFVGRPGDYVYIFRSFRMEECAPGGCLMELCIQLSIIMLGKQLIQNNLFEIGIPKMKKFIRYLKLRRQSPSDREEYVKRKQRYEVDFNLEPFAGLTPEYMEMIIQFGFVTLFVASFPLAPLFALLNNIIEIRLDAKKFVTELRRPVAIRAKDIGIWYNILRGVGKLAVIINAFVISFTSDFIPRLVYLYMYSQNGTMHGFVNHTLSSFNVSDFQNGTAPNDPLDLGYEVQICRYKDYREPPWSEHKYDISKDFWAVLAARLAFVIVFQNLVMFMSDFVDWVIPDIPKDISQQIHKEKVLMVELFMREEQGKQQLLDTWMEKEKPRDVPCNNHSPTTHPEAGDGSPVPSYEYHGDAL
CHT allo act – allosterically activates the human high affinity choline transporter. Q9GZV3. CHT-expressing cells, membrane potential dye, choline EC20; active compounds read high; LV-AA mutant CHT in HEK293 cells. B-score at 10 µM. hit rate 0.49% among 310,000. AID 488977;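 active = initial fluorescence not abnormally high and integrated response B-score, plate-corrected, over 3 SD above library mean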
CHT block – inhibitors of human choline transporter CHT; CHT-expressing cells, membrane potential dye, choline response; active compounds read low; B-score at 10 µM; hit rate 0.86% among 310,000; AID 488975;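 active = B-score over 3 SD under the library average, and starting fluorescence ratio not unusually high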;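 also: choline stimulus applied at its EC90 after an EC20 pre-addition; B-score computed on integrated fluorescence ratio after choline addition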
TMEM16A act – activates or potentiates the mouse TMEM16A chloride channel; Q8BHY3; HEK293 TMEM16A/YFP-H148Q/I152L, iodide quench fluorescence; active compounds read low; B-score at 10 µM; hit rate 0.3% among 340,000;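 active = fluorescence-ratio B-score plate-corrected deviation score at least 3 library SD below zero, with starting fluorescence score within 5 deviations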;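 also: channel opened by trigger with iodide after compound preincubation; score built on the fluorescence ratio of max minus min over baseline; more negative score means more quench and so TMEM16A activation or potentiation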
CHT block conf – human CHT inhibition, confirmatory screen | shares compounds with CHT block | CHT-expressing cells, choline membrane potential dye; LV-to-AA substituted CHT, HEK293 cells | CHT activity remaining % of control (active compounds read low), % at 10 µM | hit rate 70% among 2,400 | AID 493221;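 active = choline transporter activity left, mean of duplicates at 10 µM, below buffer-only control mean minus 3 SD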;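 also: depolarization triggered by choline at its EC90 following an EC20 pre-addition; 0% = hemicholinium-3 full block and 100% = buffer-only control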
HEK293 MPD ctr – counter-screen for CHT inhibitors: effect in parental HEK293 cells | shares compounds with CHT block | membrane potential dye, choline response; active = decrease or increase beyond buffer ±3SD | membrane potential ratio readout (active if shifted either direction beyond buffer ±3SD; no single direction) at 10 µM | hit rate 4% among 2,400 | AID 493222;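 also: parental cells lack the transporter so any hit is non-specific; ratio is peak minus trough fluorescence over baseline after EC90 choline challenge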
An asterisk follows results filed as active. Only some compounds are listed: those with a hit (about 2.4% of all), similar ones and a draw of the others.

`CCOC(=O)/C(C(N)=NCC(C)C)=C(/O)c1ccccc1` gave TMEM16A inh inactive, CHT allo act inactive, CHT block inactive and TMEM16A act inactive.
Cc1cccc(C2c3[nH]c4ccccc4c3CCN2C(=O)c2cc3c([nH]c2=O)CCCC3)n1 (stereo not given) was read as TMEM16A inh inactive, CHT allo act inactive, CHT block -9.6*, TMEM16A act inactive, CHT block conf 9.3%* and HEK293 MPD ctr inactive.
CC(=O)c1c(CSc2ccccc2)oc2ccc(O)c(CN(C)C)c12 was read as TMEM16A inh inactive, CHT allo act inactive, CHT block inactive and TMEM16A act inactive.
`COc1cc(N(C)C)c([N+](=O)[O-])cc1C(=O)NC(C)CNc1ccc([N+](=O)[O-])cc1Cl` (stereo not given) gave TMEM16A inh inactive, CHT allo act inactive, CHT block -5.6*, TMEM16A act inactive, CHT block conf inactive and HEK293 MPD ctr inactive.
For Cc1cc(=O)n2c3ccccc3n(CC(O)CN3CCOCC3)c2c1C#N (stereo not given) the results were TMEM16A inh inactive, CHT allo act inactive, CHT block inactive and TMEM16A act inactive.
For c1cn(C23CC4CC(CC(C4)C2)C3)cn1 the results were TMEM16A inh inactive, CHT allo act inactive, CHT block -14*, TMEM16A act inactive, CHT block conf -3.7%* and HEK293 MPD ctr inactive.
Screening Cc1ccccc1OCCn1c(C)nc2ccccc21 returned TMEM16A inh inactive, CHT allo act inactive, CHT block -5.2*, TMEM16A act inactive, CHT block conf inactive and HEK293 MPD ctr inactive.
`CC(=O)OC(C(=O)NC1CCCCC1)c1ccc(Cl)c(Cl)c1` (stereo not given) gave TMEM16A inh inactive, CHT allo act inactive, CHT block -11*, TMEM16A act inactive, CHT block conf inactive and HEK293 MPD ctr inactive.
`CC1CCCC(C)N1CCCNC(=O)c1ccc2c(c1)NC(=O)c1ccccc1S2` (stereo not given) gave TMEM16A inh inactive, CHT allo act inactive, CHT block -5.2*, TMEM16A act inactive, CHT block conf 40%* and HEK293 MPD ctr inactive.
`CCC1=NN(C(=O)c2ccc(Cl)cc2)C(O)(c2ccccc2)C1` (stereo not given) gave TMEM16A inh inactive, CHT allo act inactive, CHT block inactive and TMEM16A act inactive.
For O=C1CC(N2CCN(c3ccc(F)cc3)CC2)C(=O)N1Cc1cccs1 (stereo not given) the results were TMEM16A inh inactive, CHT allo act inactive, CHT block inactive and TMEM16A act inactive.
`CNC(=S)N1N=C(c2ccc(OC)cc2)CC1c1ccc(Cl)cc1Cl` (stereo not given) gave TMEM16A inh inactive, CHT allo act inactive, CHT block inactive and TMEM16A act inactive.
For Cc1cc[n+](CC(=O)c2ccc(NC(=O)c3ccccc3)cc2)c2ccccc12 the results were TMEM16A inh inactive, CHT allo act inactive, CHT block inactive and TMEM16A act inactive.
For COc1ccc(OC)c(C(=O)C2COC(=O)C2)c1 (stereo not given) the results were TMEM16A inh inactive, CHT allo act inactive, CHT block inactive and TMEM16A act inactive.
O=C(O)c1cnn(-c2nc(-c3ccc(Br)cc3)cs2)c1C(F)(F)F was read as TMEM16A inh inactive, CHT allo act inactive, CHT block -8.9*, TMEM16A act inactive, CHT block conf inactive and HEK293 MPD ctr inactive.
C#CC[N+]1(CC#Cc2ccccc2)CCCCC1 was read as TMEM16A inh inactive, CHT allo act inactive, CHT block -9.6*, TMEM16A act inactive, CHT block conf inactive and HEK293 MPD ctr inactive.
CCSc1nnc2n1C(C)(C)Cc1ccccc1-2 was read as TMEM16A inh inactive, CHT allo act inactive, CHT block -5*, TMEM16A act inactive, CHT block conf 41%* and HEK293 MPD ctr inactive.
`O=C(CSc1nc(-c2ccccc2)cc(C(F)(F)F)n1)N1CCOCC1` gave TMEM16A inh inactive, CHT allo act inactive, CHT block -5.8*, TMEM16A act inactive, CHT block conf inactive and HEK293 MPD ctr inactive.
For COc1ccc(-c2nc(-c3cccs3)c(-c3cccs3)[nH]2)cc1O the results were TMEM16A inh inactive, CHT allo act inactive, CHT block -7.2*, TMEM16A act inactive, CHT block conf 70%* and HEK293 MPD ctr inactive.
Screening CC(C)(C)NCc1cccn1-c1sc2c(c1C#N)CCCC2 returned TMEM16A inh inactive, CHT allo act inactive, CHT block -6.3*, TMEM16A act inactive, CHT block conf 20%* and HEK293 MPD ctr -17*.
`COc1ccccc1OCc1ccc(C(=O)N2N=C(C(F)F)CC2(O)C(F)F)o1` (stereo not given) gave TMEM16A inh inactive, CHT allo act inactive, CHT block -5.2*, TMEM16A act inactive, CHT block conf inactive and HEK293 MPD ctr inactive.
For O=C(CNC(=O)c1cccs1)NCCc1ccco1 the results were TMEM16A act inactive.
COC(=O)c1ccc(NC(=O)c2ccccc2N(C)S(=O)(=O)c2ccccc2)cc1 was read as TMEM16A inh inactive, CHT allo act inactive, CHT block inactive and TMEM16A act inactive.
Screening Cc1cc(Cl)ccc1OCCCC(=O)OCC(=O)c1c(N)n(C)c(=O)n(C)c1=O returned TMEM16A inh inactive, CHT allo act inactive, CHT block inactive and TMEM16A act inactive.
For CCCCOc1cccc(C(=O)NNC(=S)NC2CCCCC2)c1 the results were TMEM16A inh inactive, CHT allo act inactive, CHT block -8.8*, TMEM16A act inactive, CHT block conf 69%* and HEK293 MPD ctr inactive.
S=C(Nc1cccc(Cl)c1Cl)NC1CCN(Cc2ccccc2)CC1 was read as TMEM16A inh inactive, CHT allo act inactive, CHT block inactive and TMEM16A act inactive.
For C=CCN(CC=C)C(=O)CCc1nnc(CCc2c[nH]c3ccccc23)o1 the results were TMEM16A inh inactive, CHT allo act inactive, CHT block inactive and TMEM16A act inactive.
Screening Cc1ccc2[nH]c(C(=O)O)c(NC(=O)[C@@H]3C[C@@H]3c3ccccc3)c2c1 returned TMEM16A inh inactive, CHT allo act inactive, CHT block -5*, TMEM16A act inactive, CHT block conf inactive and HEK293 MPD ctr inactive.
Clc1ccc(C=NN2CCCCCC2)c(Cl)c1 was read as TMEM16A act inactive.
